Among the data in PubChem BioAssay are growth inhibition, inhibition and outcome values, retold here.

Assay [1] can be described thus: antimalarial activity against Dd2 strain (AID 2302;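 active means growth inhibition above 50% at the single 2 µM test dose, taken to imply half-maximal potency below 2 µM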;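 further: 0% = DMSO untreated growth and 100% = chloroquine plus artemisinin killed control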). The settings on record: P. falciparum Dd2 in RBCs, LDH growth readout, 72 h; at 2 µM; stronger effect = higher value.
Assay [2] in a line: HepG2 cytotoxicity, primary screen, cytotoxicity control for P. falciparum antimalarial project, cell-based, ATP luminescence (AID 2303;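 active means inhibition above 50%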;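 further: 0% = DMSO wells and 100% = digitonin-killed cells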). The following applies: HepG2 viability, 24-48 h, at 10 µM, stronger effect = higher value.
In assay [3] the target is L-lactate dehydrogenase (Plasmodium falciparum (isolate CDC / Honduras)) (UniProt Q27743). The assay is described as follows: PfLDH activity inhibition – cell lysate, 3D7 strain, counter-screen for P. falciparum growth inhibition project (AID 2304).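 Further: 0% = vehicle and 100% = reference inhibitor.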 The following applies: P. falciparum 3D7 crude extract, LDH APAD/NBT absorbance; at 2 µM; stronger effect = higher value.
Sequence of L-lactate dehydrogenase (Plasmodium falciparum (isolate CDC / Honduras)) (Q27743 whole entry, looked up): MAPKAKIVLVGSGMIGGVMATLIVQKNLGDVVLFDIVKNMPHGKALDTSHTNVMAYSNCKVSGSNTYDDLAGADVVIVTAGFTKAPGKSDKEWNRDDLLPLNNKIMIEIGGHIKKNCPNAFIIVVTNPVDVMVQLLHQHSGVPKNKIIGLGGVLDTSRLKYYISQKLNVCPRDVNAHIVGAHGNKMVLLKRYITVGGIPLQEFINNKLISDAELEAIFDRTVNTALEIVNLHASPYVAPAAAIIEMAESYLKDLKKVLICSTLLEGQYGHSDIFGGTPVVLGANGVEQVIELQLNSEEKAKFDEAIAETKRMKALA
Assay [4] is described as follows: inhibition of 3D7 malaria parasite growth – strain 3D7 (AID 2306).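 Further: 0% = DMSO wells and 100% = chloroquine plus artemisinin control wells.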 The settings on record: P. falciparum 3D7 erythrocytic growth, LDH absorbance, 72 h; at 2 µM; stronger effect = higher value.
Assay [5] concerns the target Calcium-dependent protein kinase 1 (Plasmodium falciparum (isolate 3D7)) (UniProt P62344). In words: PfCDPK1 kinase inhibitors, biochemical, TCAMS library (AID 1159585; cut-off not given, nearly all actives have IC50 up to about 0.98 µM;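 further: inhibitors leave more ATP so luminescence rises with inhibition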). The settings on record: recombinant PfCDPK1, Kinase-Glo ATP depletion luminescence.
Assay [6] concerns the target Plasmodium falciparum protein kinase 6 (PK6, PF3D7_1337100) (UniProt Q8IDW1). The assay is described as follows: PfPK6 kinase inhibitors, biochemical, TCAMS library (AID 1159586). The settings on record: recombinant PfPK6, Kinase-Glo ATP depletion luminescence.
Assay [7] has as its target Protein kinase 7 (PK7), Plasmodium falciparum 3D7 (PF3D7_0213400) (UniProt Q7YTF7). In words: inhibition of Plasmodium PK7 catalytic activity – biochemical, TCAMS antimalarial set, Kinase-Glo luminescence (AID 1159587). The settings on record: recombinant PfPK7, Kinase-Glo ATP depletion luminescence.
The target in assay [8] is Calcium-dependent protein kinase 4 (Plasmodium falciparum (isolate 3D7)) (UniProt Q8IBS5). The assay is described as follows: PfCDPK4 kinase inhibitors, biochemical, TCAMS library (AID 1159588; cut-off not given, nearly all actives have IC50 up to about 0.91 µM). The following applies: recombinant PfCDPK4, Kinase-Glo ATP depletion luminescence.
Sequence of Calcium-dependent protein kinase 4 (Plasmodium falciparum (isolate 3D7)) (Q8IBS5 whole entry, looked up): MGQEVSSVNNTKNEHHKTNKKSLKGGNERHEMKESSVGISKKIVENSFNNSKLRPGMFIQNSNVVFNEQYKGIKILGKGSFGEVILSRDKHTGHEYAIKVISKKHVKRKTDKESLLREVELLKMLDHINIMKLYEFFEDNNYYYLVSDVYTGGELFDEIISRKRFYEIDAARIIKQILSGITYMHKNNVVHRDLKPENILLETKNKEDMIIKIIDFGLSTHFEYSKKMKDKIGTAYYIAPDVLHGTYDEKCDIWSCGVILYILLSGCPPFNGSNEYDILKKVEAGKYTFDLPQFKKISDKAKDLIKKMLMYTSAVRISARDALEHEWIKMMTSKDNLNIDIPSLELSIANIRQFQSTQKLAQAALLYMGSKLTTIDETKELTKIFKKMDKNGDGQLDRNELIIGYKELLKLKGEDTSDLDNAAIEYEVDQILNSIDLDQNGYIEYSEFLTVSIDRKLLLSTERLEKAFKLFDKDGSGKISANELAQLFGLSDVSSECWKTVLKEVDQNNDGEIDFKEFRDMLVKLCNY

Molecules are shown by their SMILES. Values without a mark were called inactive. For part of these data: Entries with a potency or affinity are not part of this list. Activity calls are given as the source filed them. Unless noted, how the calls were made is not given here.

Sequence of Calcium-dependent protein kinase 1 (Plasmodium falciparum (isolate 3D7)) (P62344 whole entry, looked up): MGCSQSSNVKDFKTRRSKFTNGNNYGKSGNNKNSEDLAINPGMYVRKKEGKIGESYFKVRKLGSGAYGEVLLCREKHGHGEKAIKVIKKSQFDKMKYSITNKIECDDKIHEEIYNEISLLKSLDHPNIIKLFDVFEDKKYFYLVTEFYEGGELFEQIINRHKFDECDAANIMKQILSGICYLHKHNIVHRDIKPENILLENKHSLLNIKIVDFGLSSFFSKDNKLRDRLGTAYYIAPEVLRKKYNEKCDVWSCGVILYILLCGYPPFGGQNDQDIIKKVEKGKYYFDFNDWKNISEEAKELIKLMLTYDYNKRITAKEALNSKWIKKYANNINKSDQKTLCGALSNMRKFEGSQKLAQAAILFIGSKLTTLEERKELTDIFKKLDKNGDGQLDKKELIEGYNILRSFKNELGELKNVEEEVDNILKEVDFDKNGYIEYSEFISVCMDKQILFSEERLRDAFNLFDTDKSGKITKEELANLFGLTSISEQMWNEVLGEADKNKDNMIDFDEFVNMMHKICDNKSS
Sequence of Protein kinase 7 (PK7), Plasmodium falciparum 3D7 (PF3D7_0213400) (Q7YTF7 1-343): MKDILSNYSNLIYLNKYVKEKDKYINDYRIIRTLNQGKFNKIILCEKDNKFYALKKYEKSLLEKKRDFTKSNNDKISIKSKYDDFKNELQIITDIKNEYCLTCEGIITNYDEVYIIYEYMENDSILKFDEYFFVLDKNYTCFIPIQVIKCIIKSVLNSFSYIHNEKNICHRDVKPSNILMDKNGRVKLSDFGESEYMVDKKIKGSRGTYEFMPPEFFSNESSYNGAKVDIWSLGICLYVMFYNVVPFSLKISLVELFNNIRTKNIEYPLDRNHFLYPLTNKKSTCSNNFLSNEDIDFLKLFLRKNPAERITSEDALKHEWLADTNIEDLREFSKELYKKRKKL
Sequence of Plasmodium falciparum protein kinase 6 (PK6, PF3D7_1337100) (Q8IDW1 1-305): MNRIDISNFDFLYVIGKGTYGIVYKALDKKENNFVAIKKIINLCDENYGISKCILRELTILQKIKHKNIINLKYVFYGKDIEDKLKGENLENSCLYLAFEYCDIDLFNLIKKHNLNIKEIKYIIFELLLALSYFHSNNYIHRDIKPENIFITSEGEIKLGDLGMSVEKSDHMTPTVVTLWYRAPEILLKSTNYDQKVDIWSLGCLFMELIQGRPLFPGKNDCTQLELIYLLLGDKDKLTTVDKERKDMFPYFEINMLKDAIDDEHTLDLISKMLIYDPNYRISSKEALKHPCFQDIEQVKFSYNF

With `Clc1ccc(CNc2ccnc(NCc3ccc4c(c3)OCCCO4)n2)c(Cl)c1`, the growth inhibition was 20% in assay [1] and 94% (active) in assay [4]. The inhibition in assay [2] was 50% (active); in assay [3], -2%. For the same compound, the result in assay [5], in assay [6], in assay [7] and in assay [8] was inactive.

In the case of `CC(=O)N(C)C1CCN(Cc2cccc(-c3ccc(-c4nc5ccc(F)cc5[nH]4)cc3)c2)C1` (stereo not drawn), the growth inhibition is 19% in assay [1] and 92% (active) in assay [4]. Besides, the values for the inhibition in assay [2] and in assay [3] were 24% and 0%, respectively. Further, the outcome in assay [5], in assay [6], in assay [7] and in assay [8] was inactive.

For `N=C(N)CCN(Cc1ccccc1)c1ccc(Cl)cc1`, the growth inhibition in assay [1] and in assay [4] was 98% (active) in each case. Moreover, the results for the inhibition in assay [2] and in assay [3] were 1% and 4%, respectively. The result in assay [5], in assay [6], in assay [7] and in assay [8] was inactive.

For the compound `O=S(=O)(NCCN1CCCC1)c1ccc(-c2cccc(CNCCc3cccs3)c2)cc1`, the growth inhibition is 30% in assay [1] and 95% (active) in assay [4]. In addition, the results for the inhibition in assay [2] and in assay [3] were 41% and -1%, respectively. Further, the outcome in assay [5], in assay [6], in assay [7] and in assay [8] was inactive.

Regarding `CCOC(=O)c1cccc(NC(=O)Nc2cc(C)nc3ccccc23)c1`, the growth inhibition in assay [1] is 90% (active); in assay [4], 100% (active). The inhibition was 14% in assay [2] and 0% in assay [3]. Besides, the outcome in assay [5], in assay [6], in assay [7] and in assay [8] was inactive.

As to `Fc1ccc(OC2CN(c3nccc(NCc4ccccc4Cl)n3)C2)cc1`, the growth inhibition in assay [1] was 99% (active); in assay [4], 98% (active). Moreover, the inhibition in assay [2] was -2%; in assay [3], 6%. Also, the result in assay [5], in assay [6], in assay [7] and in assay [8] was inactive.

`CC(C)c1ccc2oc(-c3ccc(NC(=O)c4ccc([N+](=O)[O-])o4)cc3)nc2c1`: the figures for the growth inhibition in assay [1] and in assay [4] were 95% (active) and 100% (active), respectively. Besides, the inhibition in assay [2] was 99% (active); in assay [3] it was 6%. Moreover, the result in assay [5], in assay [6], in assay [7] and in assay [8] was inactive.

On to `COc1ccc(-c2cc(-c3nc4ccc(C(=O)N5CCOCC5)cc4[nH]3)c(=O)n(C)c2)cc1OC`, for which the growth inhibition in assay [1] was 95% (active); in assay [4], 93% (active). The inhibition in assay [2] was 6%; in assay [3] it was 4%. Moreover, the outcome in assay [5], in assay [6], in assay [7] and in assay [8] was inactive.

As to `Cc1cc(C)cc(OCC(O)CN(Cc2cc(Cl)cc(Cl)c2)C(=O)Nc2ccc(Cl)cc2)c1` (stereo not drawn), the growth inhibition was 43% in assay [1] and 97% (active) in assay [4]. The inhibition was -9% in assay [2] and -2% in assay [3]. For the same compound, the result in assay [5], in assay [6], in assay [7] and in assay [8] was inactive.

Turning to `N#Cc1cncc(-c2nc3c(N4CCCC(N)C4)cccc3n2CCNCc2ccccc2)c1` (stereo not drawn), the growth inhibition was 1% in assay [1] and 101% (active) in assay [4]. The inhibition in assay [2] is 8%; in assay [3] it was -1%. The outcome in assay [5], in assay [6], in assay [7] and in assay [8] was inactive.

With `COc1ccc2nccc([C@@H](O)CN3CCC(NCCNc4ccccn4)CC3)c2c1`, the growth inhibition in assay [1] is 14%; in assay [4], 101% (active). Moreover, the inhibition in assay [2] was 18%; in assay [3], -4%. Further, the outcome in assay [5], in assay [6], in assay [7] and in assay [8] was inactive.

Regarding `COc1ccc(CCN(C)CCCN2CCC(NC(=O)c3cccc4c(=O)c5ccccc5[nH]c34)CC2)cc1OC`, the growth inhibition was 72% (active) in assay [1] and 99% (active) in assay [4]. Moreover, the values for the inhibition in assay [2] and in assay [3] were 19% and 2%, respectively. In addition, the outcome in assay [5], in assay [6], in assay [7] and in assay [8] was inactive.

For the compound `Cc1cn(CC(=O)Nc2cccc(-c3cccc(-c4nc5ccc(C(F)(F)F)cc5[nH]4)c3)c2)c(=O)[nH]c1=O`, the growth inhibition in assay [1] was 51% (active); in assay [4], 92% (active). The inhibition was 15% in assay [2] and -1% in assay [3]. The result in assay [5], in assay [6], in assay [7] and in assay [8] was inactive.

As for `CC(C)c1cc(Oc2c(I)cc(CCNCc3ccccc3)cc2I)ccc1O`, the growth inhibition was 54% (active) in assay [1] and 95% (active) in assay [4]. Besides, the results for the inhibition in assay [2] and in assay [3] were 42% and 4%, respectively. The result in assay [5], in assay [6], in assay [7] and in assay [8] was inactive.

For `CC(C)(C)c1ccc(NC(=O)c2ccc(CN3CCCN(Cc4cccc(F)c4)CC3)cc2)cc1`, the growth inhibition in assay [1] was 8%; in assay [4] it was 90% (active). Besides, the inhibition in assay [2] is 51% (active); in assay [3], -2%. Moreover, the outcome in assay [5], in assay [6], in assay [7] and in assay [8] was inactive.

As for `O=C(Nc1ccon1)c1cc(-c2cccnc2)nc2ccc(Cl)cc12`, the growth inhibition is 76% (active) in assay [1] and 98% (active) in assay [4]. Moreover, the inhibition in assay [2] is -4%; in assay [3] it was 6%. The outcome in assay [5], in assay [6], in assay [7] and in assay [8] was inactive.

As to `C=CCOC(=O)N1CCC(CNCc2cccc(-c3ccc(-c4nc5ccc(C(F)(F)F)cc5[nH]4)cc3)c2)C1` (stereo not drawn), the growth inhibition is 96% (active) in assay [1] and 102% (active) in assay [4]. Besides, the results for the inhibition in assay [2] and in assay [3] were 28% and -3%, respectively. Besides, the result in assay [5], in assay [6], in assay [7] and in assay [8] was inactive.

As to `CNCCNCc1cccc(-c2cccc(-c3nc4ccc(F)cc4[nH]3)c2)c1`, the growth inhibition is 15% in assay [1] and 98% (active) in assay [4]. The inhibition was 20% in assay [2] and -2% in assay [3]. Also, the result in assay [5], in assay [6], in assay [7] and in assay [8] was inactive.

`CCOC(=O)c1cc(Cl)ccc1OCCCON1C(N)=NC(N)=NC1(C)C`: the values for the growth inhibition in assay [1] and in assay [4] were 95% (active) and 94% (active), respectively. The values for the inhibition in assay [2] and in assay [3] were 69% (active) and 3%, respectively. Further, the result in assay [5], in assay [6], in assay [7] and in assay [8] was inactive.

On to `COc1ccc(C=NNc2ccnc3ccccc23)c2ccccc12`, for which the growth inhibition was 98% (active) in assay [1] and 102% (active) in assay [4]. Besides, the inhibition was 27% in assay [2] and 0% in assay [3]. Also, the result in assay [5], in assay [6], in assay [7] and in assay [8] was inactive.

Take `Cc1ccc(F)cc1S(=O)(=O)Nc1ccc(CCN2CCC(N3CCCCC3)CC2)cc1`: the growth inhibition was 15% in assay [1] and 99% (active) in assay [4]. The inhibition in assay [2] was 25%; in assay [3] it was -3%. The result in assay [5], in assay [6], in assay [7] and in assay [8] was inactive.
